Screens as filed in PubChem BioAssay.
HCV inh: inhibitors of hepatitis C virus infection | Huh7.5.1 HCVcc-Cre infection, luciferase reporter, 44 h | Potency, µM (highest dose often 41.8 µM), inactives show at the top dose activity change, negative = inhibition, actives largely listed as inhibitors | actives 3.4% (n = 340,000); also: potency is read from the fitted curve at half-maximal effect
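Infectious HCVcc-Cre (~0.5 moi) was added to cells just after compound, with cells seeded 4 h earlier at 1,000 per well. Luciferase activity after 44 h culture reported infection; substrate was incubated 15 min at room temperature before reading.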
FMDV inh: antivirals against foot and mouth disease virus; Potency, µM (highest dose often 57.9 µM), inactives show at the top dose activity change, negative = inhibition, usual class: inhibitors; actives 1.2% (n = 410,000); FMDV antiviral cell-based qHTS; calls by dose curve; tested in HEK293T cells; also: read-out not given here; potency is read from the fitted curve at half-maximal effect; nearly all actives have a fitted effect of over 45% in size
Marburg entry inh: Marburg virus entry inhibition. actives 1.8% (n = 300,000). AID 540276. Potency, µM (top dose mostly 37.8 µM), for the others: at the top dose activity change, negative = inhibition, usual class: inhibitors. Marburg virus pseudotyped entry inhibition, cell reporter; calls by dose curve; tested in HEK293 cells; also: potency is read from the fitted curve at half-maximal effect
FBPA Giardia inh: Giardia lamblia aldolase inhibition; A8B2U2; purified Giardia FBPA; Potency, µM (highest dose often 59.6 µM), for the others: top-dose activity, negative = inhibition, actives largely listed as inhibitors; actives 0.71% (n = 290,000); AID 2451; also: potency is read from the fitted curve at half-maximal effect; nearly all actives have a fitted effect of over 55% in size
Target sequence (A8B2U2 whole entry, looked up): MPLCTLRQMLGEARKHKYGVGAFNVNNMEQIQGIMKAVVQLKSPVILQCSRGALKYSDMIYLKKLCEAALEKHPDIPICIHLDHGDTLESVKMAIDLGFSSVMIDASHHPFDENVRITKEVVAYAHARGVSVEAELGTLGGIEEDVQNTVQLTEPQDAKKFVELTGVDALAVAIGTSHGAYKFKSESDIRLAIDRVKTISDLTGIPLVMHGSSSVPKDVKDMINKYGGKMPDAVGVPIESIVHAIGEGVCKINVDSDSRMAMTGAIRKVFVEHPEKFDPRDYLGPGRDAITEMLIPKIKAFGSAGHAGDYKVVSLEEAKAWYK
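Giardia FBPA (40 nM reagent) was preincubated 10 min at RT with compound (up to 57.5 uM final), then substrate plus GAPDH/TPI/NAD/arsenate coupling system with diaphorase/resazurin was added; resorufin fluorescence (525/598 nm) was read after 20 min.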
LASV entry inh: blocks Lassa virus binding to or entry into cells; actives 1.2% (n = 300,000); Potency, µM (top dose mostly 37.9 µM), without a hit: at the highest dose activity change, negative = inhibition, most hits filed as inhibitors; Lassa virus pseudotype entry inhibition, cell reporter; calls by dose curve; tested in HEK293 cells; also: potency is read from the fitted curve at half-maximal effect; nearly all actives have a fitted effect of over 50% in size
HCMV antiviral: inhibitors of human cytomegalovirus; AID 1259415; actives 4.5% (n = 410,000); activity change, negative = inhibition, % at 57.5 µM; HFF cells, HCMV-luciferase reporter, 72 h; active compounds read low; in the data active = activity change below about -60%; inconclusive = no clear call, values can overlap the other calls; inactive = above about -39%
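Two compound doses tested in HFFs infected with HCMV-luciferase, MOI 1 PFU/cell, 72 h at 37C. Lysate luminescence read with OneGlo; data normalized against buffer-only and 10uM Salinomycin inhibitor controls.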
Numbers without * were called inactive; ? = inconclusive; nt = not tested or not shown; [ ] = another dose, or the depositor's remark. This is a sample that favours compounds with a hit; in the whole collection about 8.3% have one here. Unless noted, calls follow the shape of the dose curve; as a rule, active = well fitted curve in the direction sought with a large enough effect; inconclusive = small, poorly fitted or top-dose-only effect, or another doubt; inactive = no such curve, though single readings can be large; an effect the other way counts as inactive or inconclusive. % is scaled to controls: 0 for no effect and ±100 for the full control effect.

SMILES | HCV inh | FMDV inh | Marburg entry inh | FBPA Giardia inh | LASV entry inh | HCMV antiviral
Cc1cc(C)c(NC(=O)CNC(=O)c2cc([N+](=O)[O-])ccc2N2CCOCC2)c(C)c1 | 25µM* | -13% | ? | nt | ? | -4
COc1ccc(OC)c(NC(=O)c2c(C)oc3ncnc(N4CCOCC4)c23)c1 | nt | -11% | nt | nt | 17%[46.1 µM] | 27
NCCNC(=O)c1c(O)c2cccc3c2n(c1=O)CCC3 | -26% | -25% | 10µM* | -15% | 8% | 13
COc1ccccc1C(=O)NNC1=C(C(=O)C(F)(F)F)CCC1 | ? | nt | ? | 1% | ? | -100*
Cc1ccnc(NC(=O)Cc2ccc(-c3ccccc3)cc2)c1 | 4µM* | 54% | nt | -4% | nt | -90*
Cc1ccccc1C(=O)NC1CCN(CC(=O)Nc2c(C)cccc2C)CC1 | -10% | ? | -8% | 2% | -2% | 13
CCCn1nc(NC(C)=O)c2cc3cccc(C)c3nc21 | 11µM* | -22% | nt | 3% | nt | -11
C/C(CCN1CCc2nc(-c3ccccc3)c(-c3ccccc3)cc2C1)=N\OC[C@@H](O)COCc1ccco1 | nt | nt | ? | -4%[12.9 µM] | nt | nt
O=S(=O)(c1ccc(Br)cc1)c1cnc2ccccc2n1 | ? | ? | ? | 1% | ? | ?
Cc1ccc(S(=O)(=O)c2nc(-c3ccccc3F)oc2N2CC(C)OC(C)C2)cc1 (stereo unspecified) | ? | 27% | -17% | -2% | 16µM* | -20
CCN(Cc1ccccc1)S(=O)(=O)c1cc(C(=O)OC)n(C)c1 | -6% | -2% | nt | 22% | nt | -14
O=C(NCc1nnc(SCc2ccccc2)n1-c1ccccc1)C12CC3CC(CC(C3)C1)C2 | ? | -21% | -24% | 6% | -25% | 31
CCCCCc1nc2c(c(=O)c3ccccc3n2C)c(=O)n1Cc1ccc(OC)cc1 | ? | -2% | nt | 1% | nt | 23
CN(C)c1cc[n+](CC(=O)Nc2ccc(OC(F)F)cc2)cc1 | -8% | ? | ? | 0% | -16%[46.1 µM] | -65*
Fc1ccc(C(NCCc2ccc(Cl)cc2)c2nnc(-c3ccccc3)o2)c(Cl)c1 (stereo unspecified) | nt | 14% | -24%[46.1 µM] | nt | 10%[46.1 µM] | 10
CCc1ccc(NC(=O)CC2C(=O)N(c3cccc(C)c3)C(=O)N2Cc2ccco2)cc1 (stereo unspecified) | nt | -7% | nt | nt | -24%[46.1 µM] | ?
CCC(C)C1NC(=O)C2CCCN2C(=O)C(CC(C)C)OC(=O)CCNC(=O)C(C)N(C)C(=O)C(C(C)C)N(C)C1=O (stereo unspecified) | ? | -20% | 2µM* | nt | 3.2µM* | -87*
Cc1cc(C)cc(NC(=O)C2CCN(c3cc(C)nc4c(-c5ccc(Cl)cc5)c(C)nn34)CC2)c1 | nt | 3% | 10%[46.1 µM] | nt | 15%[46.1 µM] | 10
CNc1ncn(-c2c(C)cccc2C)c(=O)n1 | nt | nt | nt | nt | nt | -99*
CN(C)c1cccc(C(=O)NCC2Cc3cccc(-c4cncnc4)c3O2)c1 (stereo unspecified) | nt | 13% | nt | nt | nt | nt
COc1ccc(O)c(CN2CCC3(CCC(CNC(=O)c4ccco4)O3)CC2)c1 (stereo unspecified) | nt | -11% | nt | nt | nt | nt
Cc1ccc(C)c(-c2cc(C(=O)Nc3nccs3)c3ccccc3n2)c1 | ? | ? | -13% | nt | -24% | -71*
Cc1ccc(-c2nc(-c3ccccn3)no2)cc1Cl | -22% | -84% | ? | -18% | 1.4µM* | -64*
COC(=O)C1=C(C(=O)OC)[C@@H]2N(C)c3ccc(OC)cc3[C@@]23C[C@@H](C(=O)OC)N(S(=O)(=O)c2ccc(C)cc2)C3=N1 | nt | nt | nt | 0%[12.9 µM] | nt | nt
O=c1cnc2cnc(Nc3ccccc3)nc2n1CCc1ccccc1 | nt | -13% | nt | 4% | nt | nt
Cc1oc(-c2ccc3c(c2)OCCO3)cc1C(=O)O | 14% | 2.2µM* | ? | 4% | 1.1µM* | -63*
C/C(CCN1CCCc2nc(C)c(C)cc21)=N\OC[C@@H](O)[C@@H]1O[C@@H]2OC(C)(C)O[C@@H]2[C@H]1O | nt | nt | -8%[14.2 µM] | 3%[12.9 µM] | nt | nt
O=C(Nc1nccs1)c1c(O)c2cccc3c2n(c1=O)CCC3 | nt | nt | nt | -1% | nt | -95*
